Our source for the growth values is PubChem BioAssay (NCI).

What all share (assay): NCI-60 one-dose screen, 48 h (100 = growth as untreated, 0 = no growth, -100 = all killed)
Common to all, as to conditions: 10 µM

Test [1] has as its system NCI-H23 lung.
In test [2] the test system is NCI-H226 lung.
Test [3] concerns NCI-H322M lung.
In test [4] the test system is HOP-62 NSCLC.
For test [5], the system named is NCI-H460 lung.
Test [6] relates to HOP-92 NSCLC.
In test [7] the test system is NCI-H522 lung.
The subject of test [8] is A549/ATCC NSCLC.
The subject of test [9] is 786-0 renal.
The subject of test [10] is COLO 205 colon.

Compounds without any hit were thinned out: in the full panel of roughly 83,000, 20% have a hit.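 For each line, cells grew in 96-well plates with the test compound present at a single concentration for 48 hours.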 A number with no mark means an inactive call. The source made the active and inactive calls. How the source made its calls: active means growth percent below 10; inactive means the rest.

For the molecule `CCCCCCCCCCCC(c1ccccc1)N(C)C` (stereo not given), the growth in test [1] is 102%; in test [2] it was 97.2%; in test [3] it was 103%; in [4], 119%; in test [5], 105%; in test [6], 74.2%. Also, the growth was 103% in [7], 97.5% in [8], 104% in [9] and 101% in [10].

Turning to `COc1ccc(-c2cc(/C=C/C(=O)c3ccc(N)cc3)[nH]n2)cc1OC`, the growth in test [1] is 51.6%; in test [2] it was 82.3%; in test [3], 38.3%; in test [4], 55.4%; in [5], 3.19% (active); in [6], 33.5%. Besides, the growth was 24.7% in test [7], 32% in test [8], 42.6% in test [9] and 27.1% in test [10].

As for `CC(C)c1ncc(CO)n1Cc1c(Cl)cccc1Cl`, the growth in test [1] is 110%; in [2], 94.3%; in test [3] it was 99.7%; in test [4], 103%; in [5] it was 103%; in [6], 93.6%. Besides, the growth in test [7] was 94.4%; in test [8] it was 102%; in [9] it was 104%; in [10], 89.6%.

For `Cc1ccc2c3c(cccc13)-c1ccccc1C2=O`, the growth was 86.5% in test [1]; 91.1% in [2]; 92.4% in test [3]; 93.6% in [4]; 96.2% in test [5]; 108% in [6]. The growth in test [7] is 67.1%; in test [8], 81.8%; in test [9], 99.4%; in [10], 93.9%.

As to `O=[N+]([O-])c1ccc(S(=O)(=O)OCCCCOS(=O)(=O)c2ccc([N+](=O)[O-])cc2)cc1`, the growth in test [1] is 102%; in [2], 90.1%; in [3], 112%; in test [4], 98.5%; in [5], 108%; in test [6], 110%. Besides, the growth in [7] was 96.8%; in test [8], 103%; in test [9] it was 99%; in test [10], 117%.

For `NC(=O)C1CCCN(Cc2c[nH]c3ccccc23)C1` (stereo not given), the growth is 95.8% in test [1]; 84.5% in test [2]; 98.5% in test [3]; 91.1% in [4]; 106% in [5]; 96.2% in [6]. Further, the growth in test [7] was 84.6%; in test [8], 96.4%; in test [9] it was 105%; in test [10], 104%.

On to `COc1cc(-c2cc(-c3ccc(C)cc3)nc3nc(N)[nH]c(=O)c23)ccc1Oc1ccnc2cc(Cl)ccc12`, for which the growth in test [1] is 107%; in test [2], 73.3%; in [3] it was 80.6%; in test [4] it was 98.4%; in test [5], 96%; in [6] it was 70.4%. Besides, the growth in test [7] was 92.5%; in [8], 78.7%; in test [9] it was 98.1%; in test [10] it was 107%.

In the case of `CCCCCCN=C(N)CCCCCCCCCCC(N)=NCCCCCC`, the growth in test [1] is 27.8%; in test [2] it was 51.6%; in test [3] it was 62.4%; in test [4], 18.5%; in test [5], 13.4%; in [6], 8.01% (active). Further, the growth in test [7] is 23.9%; in [8], 33.7%; in [9] it was 37%; in [10], -9.55% (active).

For `COc1c(C)c(C)c(OC)c2c1[nH]c(=O)c1c3cccnc3cn21`, the growth in [1] is 103%; in test [2], 99%; in [3], 153%; in test [4] it was 92.6%; in test [5], 104%; in [6] it was 102%. Also, the growth in test [7] is 98.4%; in [8] it was 114%; in test [9] it was 114%; in [10], 118%.

`COc1ccc(C(=O)n2nc(CC(=O)NCc3ccccc3)nc2N)cc1`: the growth is 108% in test [1]; 106% in test [2]; 95.4% in test [3]; 108% in test [4]; 115% in [5]; 111% in test [6]. Besides, the growth was 104% in test [7], 109% in [8], 97% in test [9] and 117% in test [10].

In the case of `CC(C)C(C)C(N)C(=O)O` (stereo not given), the growth in test [1] is 97.8%; in test [2], 102%; in [3], 99%; in [4], 89.9%; in test [5] it was 109%; in test [6] it was 86.8%. The growth in test [7] is 91.2%; in test [8], 104%; in test [9], 92.8%; in test [10] it was 108%.

As to `O=C(/C=C/c1nnc2n(Cc3ccccc3)c(=O)c3c4c(sc3n12)CCCC4)c1ccccc1`, the growth in [1] was 96.9%; in test [2], 102%; in test [3] it was 107%; in test [4] it was 92.4%; in test [5], 104%; in [6], 77.1%. For the same molecule, the growth in test [7] was -3.27% (active); in [8] it was 104%; in test [9], 83.8%; in test [10] it was 78.6%.

For the molecule `COc1ccc(-c2nsc3c2NC(=O)CC3c2ccc(Cl)cc2)cc1` (stereo not given), the growth in [1] was 83.9%; in [2], 84.4%; in test [3] it was 83.5%; in test [4], 92.6%; in test [5], 94.8%; in test [6] it was 73.3%. The growth in [7] is 68.1%; in test [8], 76.6%; in [9], 84.2%; in test [10] it was 93.8%.

For the molecule `CCOC(=O)CSC(=S)SCC(=O)OCC`, the growth is 110% in test [1]; 106% in test [2]; 118% in test [3]; 105% in [4]; 107% in [5]; 108% in test [6]. Also, the growth in [7] is 67.7%; in test [8] it was 99%; in test [9], 103%; in test [10], 127%.
